Here are results for 40 molecules from PubChem BioAssay (NCATS).

Records with an inconclusive call do not appear. Where a call stands in place of a potency, no number is given. Calls of active or inactive are those of the source. The call rests on the fitted dose curve; in most records, active means well fitted cell-killing curve with a large enough effect; inconclusive means small, poorly fitted or top-dose-only effect, or effect the other way; inactive means no such curve, though single readings can be large or run the other way.
Potency means the concentration at half of the fitted maximal effect.

The test can be described thus: Quantitative highthroughput screen to assess conditional lethalithy of NOMO1 cells grown in Human Plasma-Like Medium with dialyzed fetal bovine serum (HPLM+ds) (AID 1963878). Further: nearly all actives have a fitted effect of over 35% in size. The settings on record: NOMO1 AML cells in HPLM+ds, CellTiter-Glo viability, 48 h; series mostly up to 45.8 µM. From the text: Assay Provider: Jason Cantor Ph.D.
Department of Biochemistry
University of Wisconsin-Madison, Madison, WI, USA
Chemical screening studies have identified drug sensitivities across hundreds of cancer cell lines but most putative therapeutics fail to translate. Discovery and development of drug candidates in models that more accurately reflect nutrient levels in human blood is a major challenge. Here we performed high-throughput screens in conventional versus Human Plasma-Like Medium (HPLM) to identify compounds that were "missed" when screening using the artificial culture condition. Sets of conditional anticancer compounds spanned phases of clinical development and included non-oncology drugs were assessed. […] We also traced conditional phenotypes for several chemotherapeutics to availability of HPLM-specific metabolites and confirmed others for compounds whose reported targets are encoded by nonessential genes. Our findings establish generalizable strategies for exploiting conditional lethality in HPLM to reveal therapeutic candidates and mechanisms of action in cancer cells.
Described herein are the results of each viability screens against three cell lines: NOMO1 (an acute myeloid leukemia cell line); P12-Ichikawa (a T-cell acute lymphoblastic leukemia); and SEM (a B-cell ALL). Each assay was screened using 3 different cell culture media: homemade human plasma-Like medium with 10% dialyzed fetal bovine serum (HPLM+ds); RPMI1640 with 10% untreated FBS and 5mM glucose (RPMI+s); and RPMI1640 with 10% dialyzed fetal bovine serum and 5 mM glucose (RPMI+ds).
PROTOCOL TABLE (as described by Inglese J, Shamu CE and Guy RK. 2007)
SEQUENCE No. (e.g., 1, 2, 3, etc.); […] (e.g., Cells, Incubation, Reagent, etc.); VALUE and DESCRIPTION.
1; Cells; 5 uL; white, solid bottom 1536-well Greiner assay plate.
2; Compounds; 23 nL; Kalypsis pin tool (Wako USA) equipped with a 1536-well pin head to transfer to the assay plates.
3; Incubation; 48 hours; 37C incubation.
4; Reagent; 3 uL; CellTiter Glo (Promega).
5; Incubation; 5 min, room temperature
6; Detection; Luminescence, Viewlux PerkinElmer.
NOTES (numbers refer to Sequence numbers above)
1. Briefly, 5 ul of cell reagent was dispensed using a Multidrop Combi Dispenser. The NOMO1 and SEM cells were plated at 500 cells/well and the P12-Ichikawa line at 1000 cells/well.
2. After seeding the cells, 23 nL of MIPE 4.1 library compounds (in DMSO) were added to each plate using a Kalypsys 1536 Pintool dispenser. Bortezomib at final concentration of […] and DMSO were added to each plate as positive and negative controls respectively. For each screen, MIPE 4.1 compounds were added over an eleven-point concentration range […] in 3-fold dilutions.
3. Each plate was covered with a stainless steel gasketed lid to prevent evaporation and incubated for 48 hour at 37C, 95% relative humidity, and 5% CO2.
4-5. Three microliter CellTilter-GloTM luminescent substrate mix (Promega) reagent was added to the assay plate and incubated at room temperature for 5 min.
6. The luminescence signal was measured using a ViewLux (PerkinElmer) multiplate reader with a 2 second exposure time per plate. Data for each compound were normalized as percent viability such that measurements for DMSO and the empty well controls in each plate were defined as 100% and 0%, respectively.
`COCCCN1CCC(NC(=O)c2cc(Cl)c(N)c3c2OCC3)CC1`: the Potency entry is “inactive”.
Then `CCCc1nc(C)c2c(=O)[nH]c(-c3cc(S(=O)(=O)N4CCN(CC)CC4)ccc3OCC)nn12`, with 9.35 µM (active).
Next, `CCc1ccc(OCc2ccccc2C(=O)Nc2ccc3nc(C)cc(N)c3c2)cc1`: 3.32 µM (active).
Next, `Fc1ccc(C(c2ccc(F)cc2)N2CCN(CC=Cc3ccccc3)CC2)cc1`: “inactive”; `N#C[C@H]1C[C@H]2C[C@@H]2N1C(=O)[C@@H](N)C12CC3CC(CC(O)(C3)C1)C2`: 10.5 µM (active).
With `CC(C)N(CCCNC(=O)Nc1ccc(C(C)(C)C)cc1)C[C@H]1O[C@@H](n2cc(Br)c3c(N)ncnc32)[C@H](O)[C@H]1O`, the Potency was 20.9 µM (active).
Next, `Cc1ccc2c(=O)c3cccc(CC(=O)O)c3oc2c1C`: “inactive”.
Next, `Nc1nc(N)c2nc(-c3cccc(O)c3)c(-c3cccc(O)c3)nc2n1`: 10.5 µM (active); `Nc1nc(Nc2ccc(S(N)(=O)=O)cc2)nn1C(=O)c1c(F)cccc1F`: 18.7 µM (active); `CN1C(C(=O)Nc2ccccn2)=C(O)c2sc(Cl)cc2S1(=O)=O`: “inactive”.
For `C[C@H]1Oc2cc(cnc2N)-c2c(nn(C)c2C#N)CN(C)C(=O)c2ccc(F)cc21`, the Potency entry is “inactive”.
With `COc1ccc(CC2=NN3C([C@@H](CCc4ccccc4)[C@@H](C)O)=NC(C)C3C(=O)N2)cc1OC` (stereo not given in full), the Potency entry was “inactive”.
Then `COc1ccc(C=Cc2cc(OC)c(OC)c(OC)c2)cc1O`, with “inactive”; and `Clc1cccc(-n2nnnc2NCc2ccccc2Oc2ccccn2)c1Cl`, with “inactive”.
Next, `c1cnc2cc3c(cc2n1)C1CNCC3C1`: “inactive”.
On to `Cn1cc(-c2ccc3ncc(Cc4ccc5ncccc5c4)n3n2)cn1`, for which the Potency result was “inactive”.
Then `COc1ccc2c(c1)c(CC(=O)O)c(C)n2C(=O)c1ccc(Cl)cc1`, with “inactive”.
Then `CCCCCCCCc1ccc(CCC(N)(CO)CO)cc1`, with 14.8 µM (active); and `Cc1ncc([N+](=O)[O-])n1CC(C)O` (stereo not given), with “inactive”; and `C[C@@H]1COCCN1c1cc(C2(S(C)(=N)=O)CC2)nc(-c2ccnc3[nH]ccc23)n1` (stereo not given in full), with 1.17 µM (active).
Next, `CCOc1cc2ncc(C#N)c(Nc3ccc(F)c(Cl)c3)c2cc1NC(=O)C=CCN(C)C`: 4.69 µM (active).
For `CCCNC(=O)Nc1ccc(Oc2ncnc3cc(OC)c(OC)cc23)cc1Cl`, the Potency entry is “inactive”.
Then `COc1ccc(CCC(=O)Nc2nc3ccc(Cl)cc3s2)cc1OC`, with “inactive”; and `CC(C)(OCc1nn(Cc2ccccc2)c2ccccc12)C(=O)O`, with “inactive”.
Turning to `O=C1CCCC(=O)C1C(=O)c1ccc(C(F)(F)F)cc1[N+](=O)[O-]`, the Potency entry was “inactive”.
For `Cc1nc(-c2ccc(OCC(C)C)c(C#N)c2)sc1C(=O)O`, the Potency result was “inactive”.
Then `COC(=O)C1=C(C)NC(C)=C(C(=O)OC(C)C)C1c1cccc2nonc12` (stereo not given), with “inactive”; and `Oc1cccc(-c2nc(N3CCOCC3)c3oc4ncccc4c3n2)c1`, with “inactive”; and `Nc1ccn(C[C@@H](CO)OCP(=O)(O)O)c(=O)n1`, with “inactive”.
Then `O=c1n(CCCN2CCN(c3cccc(Cl)c3)CC2)nc2ccccn12`, with “inactive”; and `COC(=O)N[C@H](C(=O)N[C@@H](Cc1ccccc1)[C@@H](O)CN(Cc1ccc(-c2ccccn2)cc1)NC(=O)[C@@H](NC(=O)OC)C(C)(C)C)C(C)(C)C`, with “inactive”; and `CCCCn1c(=O)n(Cc2ccccc2F)c(=O)c2[nH]c(Cc3ccc(NC(C)=O)cc3)nc21`, with “inactive”.
With `N#CC1(c2ccc(NC(=O)c3cccnc3NCc3ccncc3)cc2)CCCC1`, the Potency entry was “inactive”.
With `NNc1nncc2ccccc12`, the Potency entry was “inactive”.
Next, `CC1Cc2ccccc2N1NC(=O)c1ccc(Cl)c(S(N)(=O)=O)c1` (stereo not given): “inactive”; `O=C1c2ccccc2-[n+]2ccc3c([nH]c4ccccc43)c21`: 5.26 µM (active).
For `CC1COC2(CCN(c3nc(=O)c4cc(C(F)(F)F)cc([N+](=O)[O-])c4s3)CC2)O1` (stereo not given), the Potency result was “inactive”.
Then `CC(C)=CCCC(C)=CCCC(C)=CCCC(C)=CCCC(C)=CCCC(C)=CCCC(C)=CCCC(C)=CCCC(C)=CCO`, with “inactive”.
Then `CCOC(=O)N1c2ccc(C(F)(F)F)cc2[C@@H](N(Cc2cc(C(F)(F)F)cc(C(F)(F)F)c2)C(=O)OC)C[C@H]1CC`, with “inactive”; and `CC(C)(C)C(=O)Oc1ccc(S(=O)(=O)Nc2ccccc2C(=O)NCC(=O)O)cc1`, with “inactive”.
